The nature of assay [1]: NCI Yeast Anticancer Drug Screen. Data for the rad50 strain (AID 155).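 Also: 0% = growth of vehicle-only cultures of the same strain.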 As to conditions: S. cerevisiae rad50 strain growth inhibition; at 50.0 µM; stronger effect = higher value. The method, boiled down:
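DNA repair mutant yeast, compound exposure, growth read-out; inhibition is taken relative to vehicle.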

The nature of assay [2]: NCI Yeast Anticancer Drug Screen. Data for the mec2-1 strain (AID 157). As to conditions: S. cerevisiae mec2-1 strain, at 50.0 µM, stronger effect = higher value. Summed up: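 Growth inhibition is read against vehicle-treated controls after compound exposure of the mec2-1 yeast strain, which is defective in DNA damage repair or cell cycle control.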
Assay [3] in a line: NCI Yeast Anticancer Drug Screen. Data for the sgs1 mgt1 strain (AID 161).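 Also: 0% = growth of cultures given vehicle only.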 The conditions noted are these: S. cerevisiae sgs1 mgt1 strain, at 50.0 µM, stronger effect = higher value. The method, boiled down:
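Growth of a repair-deficient yeast mutant was monitored after compound treatment and expressed as inhibition relative to vehicle-treated cultures.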

A short description of assay [4]: NCI Yeast Anticancer Drug Screen. Data for the cln2 rad14 strain (AID 165).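 Also: 0% = growth equal to vehicle treated cultures.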 As to conditions: S. cerevisiae cln2 rad14 strain, at 50.0 µM, stronger effect = higher value. Summed up:
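Growth inhibition, relative to vehicle-treated controls, is the read-out. The test organism is a yeast strain with defined genetic alterations, cln2 rad14.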

A short description of assay [5]: NCI Yeast Anticancer Drug Screen. Data for the bub3 strain (AID 167). As to conditions: S. cerevisiae bub3 mutant strain, at 50.0 µM, stronger effect = higher value. Summed up: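 In this screen, a yeast mutant lacking normal mitotic checkpoint function is challenged with compound. Relative growth versus vehicle gives the inhibition value.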
Assay [6] can be described thus: NCI Yeast Anticancer Drug Screen. Data for the mlh1 rad18 strain (AID 175). The conditions noted are these: S. cerevisiae mlh1 rad18 strain growth inhibition; at 50.0 µM; stronger effect = higher value. Summed up:
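Cells of a genetically altered yeast strain, deficient in DNA damage repair, were treated with compound. Their growth was then compared with that of vehicle-treated cultures to give inhibition.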

The panel holds about 79,000 compounds, 15% with a hit somewhere; the sample as a whole holds those more often. A number with no mark means an inactive call. Calls of active or inactive are those of the source. Rule as the data show it: active = growth inhibition above about 70%; inactive = the rest.

As to `[N-]=[N+]=CC(=O)C(CN)(Cc1ccccc1)c1ccc(Cl)cc1` (centres undefined), the growth inhibition in assay [1] is 35.1%; in assay [2], 1.45%; in assay [3], 9.1%; in assay [4], -31.9%; in assay [5], -9.45%; in assay [6] it was 9.05%.

With `O=C(O)C(O)c1cccc([N+](=O)[O-])c1` (centres undefined), the growth inhibition is 11.1% in assay [1]; 11.7% in assay [2]; -8.8% in assay [3]; -7.05% in assay [4]; -32.2% in assay [5]; -12.9% in assay [6].

For the compound `COc1ccc(/C=N/n2cnc3c(c2=O)S/C(=C2/SC(=S)N(c4ccc(C)cc4)C2=O)N3c2ccccc2)cc1`, the growth inhibition in assay [1] was -29.5%; in assay [2], -57.2%; in assay [3], -12.8%; in assay [4], -75%; in assay [5] it was -25.9%; in assay [6], -11.9%.

With `C(=C/c1ccccc1)/CNCCNC/C=C/c1ccccc1`, the growth inhibition is 46.1% in assay [1]; 22.6% in assay [2]; 40.8% in assay [3]; 35% in assay [4]; 35.3% in assay [5]; 47.5% in assay [6].

Turning to `C1CCc2[nH]nc(-c3n[nH]c4c3CCCCC4)c2CC1`, the growth inhibition was 9.25% in assay [1]; 3.35% in assay [2]; 19.9% in assay [3]; 9.95% in assay [4]; 12.3% in assay [5]; 18.5% in assay [6].

As to `CCN(CC)c1ccc(N)cc1`, the growth inhibition in assay [1] is -4.05%; in assay [2], -9.9%; in assay [3] it was 26.1%; in assay [4], -4.4%; in assay [5] it was -3.1%; in assay [6], 35.1%.

On to `C/C(=C/C=C(c1ccccc1)c1ccccc1)C1CCC2C3CCC4CC5CCC4(C)C3(O5)C(=O)CC12C` (centres undefined), for which the growth inhibition in assay [1] is 89.6% (active); in assay [2], 60.6%; in assay [3], 73% (active); in assay [4] it was 83% (active); in assay [5] it was 93.3% (active); in assay [6], 92.8% (active).

`CCC1CC(O)c2ccccc2O1` (centres undefined): the growth inhibition in assay [1] was -7.85%; in assay [2], -4.2%; in assay [3] it was -5.95%; in assay [4], 8.85%; in assay [5], -0.35%; in assay [6], -1.65%.

With `O=S(=O)(/C=C/c1ccc(Cl)cc1Cl)Cc1ccccc1CS(=O)(=O)/C=C/c1ccc(Cl)cc1Cl`, the growth inhibition in assay [1] was 4.85%; in assay [2], 5.3%; in assay [3], -27.6%; in assay [4] it was -20.8%; in assay [5] it was 6.95%; in assay [6], -9.15%.

Take `CN(C)CCCOC(=O)C(O)(Cc1ccccc1)C1CC1` (centres undefined): the growth inhibition in assay [1] was 10.7%; in assay [2], 15.4%; in assay [3] it was 6.25%; in assay [4] it was 5.35%; in assay [5] it was 28.6%; in assay [6], 15.1%.

For the compound `CC(=O)Nc1c(Cl)cc(N)cc1Cl`, the growth inhibition was 9.35% in assay [1]; -23.4% in assay [2]; 2.3% in assay [3]; 9.85% in assay [4]; -16.4% in assay [5]; 4.3% in assay [6].

Turning to `CC(C)(O)C1CCC/C1=N/NC(N)=O` (centres undefined), the growth inhibition in assay [1] was -7.5%; in assay [2], 5%; in assay [3], 5.2%; in assay [4], 3.55%; in assay [5], -10.3%; in assay [6] it was -11.3%.

As to `CCCOc1nc(N)c2cnn(C3CCCCO3)c2n1` (centres undefined), the growth inhibition in assay [1] was -14.9%; in assay [2] it was -25.5%; in assay [3] it was 8.05%; in assay [4], 16.1%; in assay [5], 14.2%; in assay [6] it was -9.25%.

Turning to `O=[N+]([O-])c1ccccc1C1SCc2nc3ccccc3n21` (centres undefined), the growth inhibition in assay [1] was 25.2%; in assay [2] it was 10.2%; in assay [3], 31.8%; in assay [4] it was 30.5%; in assay [5] it was 44.5%; in assay [6], 12.3%.

Take `O=[N+]([O-])c1ccc(C[N+]2(CCC[N+]3(Cc4ccc([N+](=O)[O-])cc4)CCCC3)CCCC2)cc1`: the growth inhibition in assay [1] is -1.6%; in assay [2], -18.2%; in assay [3], -2.1%; in assay [4] it was 10.7%; in assay [5] it was 8.75%; in assay [6], 2.3%.

As for `CCOc1ccc(N=Cc2c3ccccc3nc3ccccc23)cc1`, the growth inhibition in assay [1] is -3.05%; in assay [2], 14.5%; in assay [3], -3.25%; in assay [4], 25.9%; in assay [5], 6.25%; in assay [6], -9%.

As to `CC(=O)OC1COC(N2C(=O)C(=O)c3ccccc32)C(OC(C)=O)C1OC(C)=O` (centres undefined), the growth inhibition was 13.1% in assay [1]; 19.4% in assay [2]; -1.5% in assay [3]; -22.4% in assay [4]; 9.05% in assay [5]; 19.1% in assay [6].

For `CC(=O)NCCCCNS(=O)(=O)c1ccc(C)cc1`, the growth inhibition in assay [1] was -16.1%; in assay [2], -3.15%; in assay [3], -17.4%; in assay [4], -6.1%; in assay [5], -0.7%; in assay [6] it was 5.1%.

In the case of `C(=C\c1ccc(OCc2ccccc2)cc1)/c1ccc(OCc2ccccc2)cc1`, the growth inhibition in assay [1] was -5.5%; in assay [2], -13.7%; in assay [3], -13.6%; in assay [4], -7.6%; in assay [5] it was -24.6%; in assay [6], -26%.

For the origin of these results see PubChem BioAssay (NCI).
